# The campaign covered roughly 350,000 compounds. About 550 (0.16%) were called active. The sample holds actives, similar compounds and a random draw of the others, so the mix is not that of the screen. Cut-off read from the data, not from the text of the source: active = activation mostly above about 9.7% (no sharp cut-off); inconclusive = no clear call, values can overlap the other calls; inactive = mostly below about 3.7%.
# Assay: inducers of Vibrio cholerae quorum light production without autoinducers, primary screen, BH1578 luxS cqsA deficient, single point (AID 588436)
# Conditions: V. cholerae BH1578 lux reporter, luminescence, 6 h, at 18.7 µM; hits give high values
row,Structure (SMILES),activation
1,N#Cc1c(C(F)(F)F)cc(-c2ccccc2)nc1SCC(=O)N1CCOCC1,-0.279% (inactive)
2,COc1ccc(OCCCC(=O)Nc2cccc(S(=O)(=O)N3CCCCCC3)c2)cc1,-0.87% (inactive)
3,Cc1ccc(SCC(=O)c2sc(-c3ccccc3)nc2C)cc1,25% (active)
4,COc1ccccc1-c1cnn2c(N3CCOCC3)cc(C)nc12,-0.198% (inactive)
5,Cc1cc(C)nc(SCc2cn3c(C)cc(C)nc3n2)n1,-0.12% (inactive)
6,CCOc1ccc(S(=O)(=O)N/N=C(\C)c2ccc(Cl)c(Cl)c2Cl)cc1,inactive
7,CC(C)CNC(=O)COC(=O)/C=C/c1ccco1,180% (active)
8,COc1ccc(-c2coc3c(C(=O)NC(C)C)cccc23)c(C)c1,-0.54% (inactive)
9,CC(C[N+](C)(C)C)OC(N)=O (stereo not drawn),inactive
10,COc1ccc(N2CCN(C(=O)c3cn(C)c4ccc(S(=O)(=O)N5CCOCC5)cc4c3=O)CC2)cc1,1.02% (inactive)
11,Cc1cccc(C(=O)OCC(=O)NC(C)C2CC3CCC2C3)c1O (stereo not drawn),inactive
12,Cc1cc(=O)oc2cc(OC(C)C(=O)Nc3ccc(N4CCOCC4)cc3)ccc12 (stereo not drawn),inactive
13,O=C(CN1CCC(O)(c2cccc(C(F)(F)F)c2)CC1)NCCc1ccccc1,277% (active)
14,COc1ccccc1C(=O)NC(CCSC)C(=O)NNC(=O)c1csc(N2CCOCC2)n1 (stereo not drawn),inactive
15,COc1ccc(S(=O)(=O)N2CCN(c3cnccn3)CC2)cc1,42.2% (active)
16,O=c1cc(CO)oc(C(Nc2cccc([N+](=O)[O-])c2)c2ccccn2)c1O (stereo not drawn),-0.237% (inactive)
17,CCOc1ccc(Oc2nc(C)cc(OC)n2)nn1,-0.469% (inactive)
18,O=[N+]([O-])c1ccc2nc(-c3ccccn3)[nH]c2c1,inactive
19,Cc1c(C(=O)O)nnn1-c1nonc1N,1.08% (inactive)
20,Cc1ccc(-c2nc(CS(=O)(=O)CC(=O)NCc3ccc4c(c3)OCO4)c(C)o2)cc1,-0.345% (inactive)
21,O=C(O)CCSc1nnc(-c2ccccc2)n1-c1ccccc1,4% (inactive)
22,CCN(CC(=O)Nc1cc(Cl)ccc1C)C(=O)CSCc1ccccc1,1.13% (inactive)
23,CCc1nc2c(OCCOc3ccccc3)cccn2c1N(C=O)Cc1ccc(OC)cc1,4.55% (inactive)
24,COC(=O)c1ccc(N(CC(=O)NC2CCCC2)C(=O)CNC(=O)c2ccco2)cc1,-0.813% (inactive)
25,COc1ccc(N2C(=O)NC(NS(=O)(=O)c3ccc(Cl)cc3)(C(F)(F)F)C2=O)cc1 (stereo not drawn),0.575% (inactive)

row,Structure (SMILES),activation
1,CCCCn1nnnc1NCc1cc(OC)c(OC)c(OC)c1,inactive
2,Cc1cccc(N2CCN(C(C)C(=O)N3CCc4ccccc43)CC2)c1C (stereo not drawn),-0.336% (inactive)
3,COC(=O)c1c(C(=O)OC)c2n(c1C)CCS2,-0.577% (inactive)
4,Cc1sc2nc(COC(=O)C(NC(=O)c3ccc(Cl)cc3Cl)C(C)C)[nH]c(=O)c2c1C (stereo not drawn),-0.176% (inactive)
5,CN(CC(=O)NC1CCCCC1)S(=O)(=O)c1cccc2cccnc12,-0.233% (inactive)
6,COc1ccccc1C(=O)NC(=O)COC(=O)C1CC1,0.621% (inactive)
7,Fc1c(F)c(C(F)(F)F)c(F)c(F)c1N1CCN(c2ccc3nnc(C(F)(F)F)n3n2)CC1,0.463% (inactive)
8,C=CCC(C(=O)c1ccccc1)[N+](C)(C)CC=C (stereo not drawn),inactive
9,COc1ccc(C(C#N)N2N=C(C)CC2(C)C)cc1 (stereo not drawn),inactive
10,C/C(=N\NS(=O)(=O)c1cccc([N+](=O)[O-])c1)c1cc2ccccc2o1,-2.5% (inactive)
11,CCC(=O)Nc1ccc(S(=O)(=O)NCC2CCCO2)cc1 (stereo not drawn),-0.618% (inactive)
12,O=C(CN1CCCCCC1)Nc1ccc(Br)cc1Br,-7.69% (inactive)
13,CCCCNC(=O)C1CCCN(S(=O)(=O)c2ccc(S(=O)(=O)NCC(C)C)cc2)C1 (stereo not drawn),-0.448% (inactive)
14,COc1ccc(N(CC(=O)NC2CCCCC2)C(=O)CNC(=O)c2ccco2)c(OC)c1,16.7% (active)
15,COc1ccc(NC(=O)CN2C(=O)C(c3ccccc3)=NC23CCCCCC3)cc1OC,-0.396% (inactive)
16,O=C(CCN1C(=O)c2ccccc2C1=O)C1=NN[C@@H]2C(=O)N(c3ccc(F)cc3)C(=O)[C@H]12,1.21% (inactive)
17,CCNC(=O)C1(C)CCN(Cc2ccc(C(=O)OCC)o2)C1 (stereo not drawn),-0.406% (inactive)
18,NNC(=O)c1nnn(-c2nonc2N)c1CN1CCCC1,67.1% (active)
19,CN(C)c1ccc(CNC23CN4CN(CN(C4)C2)C3)cc1,54% (active)
20,CC(=O)N1CCN(C(=O)C2(NC(=O)Nc3ccc(C)cc3)CCCCC2)CC1,-0.583% (inactive)
21,O=C(NCc1ccc(Cl)cc1)C(=O)NCC1CCCN1S(=O)(=O)c1cccs1 (stereo not drawn),inactive
22,Cc1cc(-n2cnc(-c3cn(C)nc3C)n2)no1,inactive
23,OCCN1CCN(CCO)C1=S,-0.805% (inactive)
24,CS(=O)(=O)N1CCC(C(=O)N2CCN(c3ccccc3)CC2)CC1,inactive
25,O=C(Cc1ccc2c(c1)CCCC2)Nc1ccccc1Cl,159% (active)

row,Structure (SMILES),activation
1,NC(c1csc(NC(=O)Nc2cccc(C(F)(F)F)c2)n1)C1CCCCC1 (stereo not drawn),inactive
2,Cc1oc2cc3oc(=O)ccc3cc2c1C,-0.488% (inactive)
3,CC(C)CC(=O)N1CCN(Cc2cccc(Cl)c2)CC1,inactive
4,O=C(Nc1ccccc1C(=O)N1CCOCC1)c1ccc(Cl)cc1,-0.216% (inactive)
5,O=C(Nc1ccc2c(c1)CCC2)c1cccc(S(=O)(=O)Nc2ccccc2Cl)c1,0.69% (inactive)
6,Cc1cc(C)c(S(=O)(=O)n2cc(C(C)C(N)C(=O)O)c3ccccc32)c(C)c1 (stereo not drawn),inactive
7,Cn1nnnc1NCc1ccc(Cl)c(Cl)c1,inactive
8,COc1ccc(Cl)cc1NC(=O)COC(=O)c1ccc(Br)o1,78.5% (active)
9,Cc1c(Br)c([N+](=O)[O-])nn1CC(=O)Nc1sc2c(c1C(=O)OC(C)C)CCC(C)C2 (stereo not drawn),-0.23% (inactive)
10,O=C(Nc1ccc2ccccc2c1)Nc1ccc2snnc2c1,inactive
11,COc1ccc(CNC(=O)C(c2ccc(O)cc2)N(Cc2ccco2)C(=O)c2snc(C(N)=O)c2N)cc1 (stereo not drawn),0.29% (inactive)
12,COc1ccc(NC(=O)CN(C)C(=O)CNC(=O)C2CCCCC2)cc1,1.72% (inactive)
13,CCN(CC(=O)Nc1ccccc1C(F)(F)F)C(=O)CSCc1c(C)noc1C,inactive
14,CCCn1nnnc1NCc1ccc(OC)cc1,495% (active)
15,CCc1cccc2c(=O)c(C(=O)NCCCOC)c[nH]c12,inactive
16,COC(CNC(=O)Cn1ncc2ccsc2c1=O)OC,inactive
17,CN(CC(=O)Nc1ccc(OC(F)(F)F)cc1)C(=O)C1CCC1,18.8% (active)
18,Oc1ccc(CNc2ccccc2O)cc1,-0.266% (inactive)
19,COCC1CCCCN1C(=O)c1cc(COc2ccc(C)c(C)c2)on1 (stereo not drawn),inactive
20,O=S(=O)(NC1CCCCC1)c1ccc(F)c2ccccc12,-0.148% (inactive)
21,COc1ccc(CNS(=O)(=O)c2ccc(NC(=O)N3CCCCC3)cc2)cc1,inactive
22,CCOC(=O)c1c(-c2cccc(N)c2)cn2ccccc12,-1.18% (inactive)
23,COC(=O)C1=C(C)NC(=O)NC1/C=C/c1ccccc1 (stereo not drawn),33.3% (active)

# From PubChem BioAssay AID588436 (Broad Institute, 2011)
